Screens from PubChem BioAssay.
PI4K2A inh: PI4K2A (human) kinase inhibition; Q9BTU6; purified PI4K2A, ADP-Glo luminescence, 1 h; stronger effect = lower value; activity change, negative = inhibition, % at 76.9 µM; actives 0.13% (n = 420,000); AID 1346378; in the data active means activity change below about -50%; inconclusive means mostly about -30% to -49%
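PI4K2A activity was measured by ADP-Glo luminescence: enzyme (4 ug/mL stock) and phosphatidylinositol (1.2 mM stock) in Tris pH 7.5/MgCl2/EGTA/Triton X-100 buffer were reacted with ATP (300 microM stock) for one hour at ambient temperature.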
GCN5L2 inh: GCN5L2 (KAT2A) acetyltransferase inhibition. AID 504327. actives 0.21% (n = 390,000). GCN5L2 HAT assay, ThioGlo1 CoA-SH fluorescence. Potency, µM (titrated, usually from 58.9 µM), usual class: inhibitors
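Enzyme at 20nM final was mixed with library compounds for 15 min at room temperature. Peptide H3(1-25) at 75uM, acetyl-CoA at 70uM and ThioGlo1 at 50uM were then added. Plates were read immediately and after 20 min (Ex340nm/Em540nm).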
Pin1 inh: blocks the human prolyl isomerase Pin1. actives 0.009% (n = 390,000). Q13526. Potency, µM (series often up to 115 µM), usual class: inhibitors. Pin1 FP peptide displacement, HiFluor488, 10 min. AID 504891; active means well fitted inhibition curve with a large enough effect in the polarisation, with a control signal flat, not every such curve was filed as active; inconclusive means small, poorly fitted or top-dose-only effect, or effect the other way, or a change in a side signal; inactive means no such curve, though single readings can be large or run the other way; the % refers to the polarisation
RGS12 GoLoco inh: inhibitors of human Gai1-RGS12 GoLoco interaction (red fluorophore). Gai1:RGS12 GoLoco peptide FP, rhodamine, 10 min. actives 0.44% (n = 230,000). Potency, µM (top dose mostly 61.6 µM), hits mostly inhibitors; active means well fitted inhibition curve with a large enough effect, not every such curve was filed as active; inactive means no such curve, though single readings can be large or run the other way; further: nearly all actives have a fitted effect of over 30% in size
PGK inhibitor: blocks T. brucei phosphoglycerate kinase. P07378. PGK/GAPDH coupled, Kinase-Glo luminescence, 60 min. Potency, µM (doses to about 57.5 µM), hits mostly inhibitors. actives 0.043% (n = 380,000); further: nearly all actives have a fitted effect of over 60% in size
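Recombinant glycosomal PGK reaction used 1,3-bisphosphoglycerate generated in-well by GAPDH (100nM final) in 100mM TEA pH 7.6, 5mM MgCl2, 0.01% Tween-20. After 60 minutes at room temperature, ATP was read by Kinase-Glo Plus luminescence end-point.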
PI5P4K alpha inh: inhibitors of human PI5P4K alpha; P48426; PI5P4Kalpha enzyme, ADP-Glo luminescence, 60 min; stronger effect = lower value; max response, %; actives 1.2% (n = 330,000); AID 652105; active means max response of -50% or lower; inconclusive means between -30% and -50%; inactive means -30% or higher; further: value at the top dose of about 77 µM
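Luminescence from ADP-Glo served as readout of PI5P4Kalpha activity in a qHTS format. Reaction: enzyme, substrate, compound, ATP at 5 microM final, 60 min at RT.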
Of the large screens only hits and unclear results are named; the others gave an inactive call; ! = a repeat was not active. This is a sample that favours compounds with a hit; in the whole collection about 1.2% have one here. Unless noted, the call rests on the fitted dose curve; in most records, active means well fitted curve in the direction sought with a large enough effect; inconclusive means small, poorly fitted or top-dose-only effect, or another doubt; inactive means no such curve, though single readings can be large; an effect the other way counts as inactive or inconclusive.

C[N+]1(CCOC(=O)C2(c3ccccc3)CCCC2)CCCCC1	none
CN(C)/C=C/C(=O)c1ccc(-c2ccc(Cl)cc2Cl)o1	PI5P4K alpha inh -64.0
CC1(C)CC(=O)CC(C)(C)N1OC(=O)c1ccco1	none
Cc1ccc(OCC(=O)c2c(N)n(C)c(=O)n(C)c2=O)c([N+](=O)[O-])n1	PGK inhibitor inconclusive, PI5P4K alpha inh -50.2 (no result: Pin1 inh, RGS12 GoLoco inh)
COc1ccc(NS(=O)(=O)c2ccc(NN=Cc3ccc(C(=O)O)cc3)c([N+](=O)[O-])c2)cc1	none (no result: PI4K2A inh, Pin1 inh, RGS12 GoLoco inh, PGK inhibitor, PI5P4K alpha inh)
C[N+]1(CC2COC3(CCCCC3)O2)CCCCC1 (stereo unspecified)	RGS12 GoLoco inh 8.9µM
CC(NC(=O)COC(=O)C1CC2CCCC(C1)C2=O)c1ccccc1 (stereo unspecified)	none (no result: RGS12 GoLoco inh)
CSc1ccccc1NC(=O)COc1ccc(Cl)cc1Cl	none (no result: RGS12 GoLoco inh)
CCOc1cc(N2CCOCC2)c(OCC)cc1NC(=O)Cc1ccccc1OC	GCN5L2 inh 28.2µM
C#CCOCCOCCOCCNc1nc(N2CCN(C(=O)CCCCCCCCCCNC(=O)Cn3cc(CCCCCN)nn3)CC2)nc(N2CCN(C(=O)CCCCCCCCCCNC(=O)[C@H]([C@@H](C)CC)n3cc(CCCCN=C(N)N)nn3)CC2)n1	PI5P4K alpha inh -72 (no result: RGS12 GoLoco inh)
C[C@@H]1C[C@H]2O[C@@H]2/C=C\C=C\C(=O)Cc2cc(O)cc(O)c2C(=O)O1	none (no result: GCN5L2 inh, Pin1 inh, RGS12 GoLoco inh, PGK inhibitor, PI5P4K alpha inh)
C#CCOCCOCCOCCNc1nc(N2CCN(C(=O)CCCCCCCCCCNC(=O)[C@H](CCCCN)n3cc(CCCC(=O)O)nn3)CC2)nc(N2CCN(C(=O)CCCCCCCCCCNC(=O)[C@@H]([C@H](C)O)n3cc(C)nn3)CC2)n1	none (no result: RGS12 GoLoco inh)
C[N+]1(CC2COC(c3ccccc3)(C3CCCCC3)O2)CCCCC1 (stereo unspecified)	GCN5L2 inh 22µM (no result: Pin1 inh, RGS12 GoLoco inh, PGK inhibitor, PI5P4K alpha inh)
CCOc1cccc(/C=N/NC(=S)Nc2ccccc2[N+](=O)[O-])c1O	none
CCS(=O)(=O)C1=NSC2=NC(=O)/C(=C\c3ccc(OS(=O)(=O)c4ccccc4)c(OC)c3)C(=N)N21	PI5P4K alpha inh -66.6 (no result: RGS12 GoLoco inh)
Cc1nc(N)sc1-c1csc(NCc2ccccc2)n1	PI5P4K alpha inh inconclusive
COc1cc(-n2nc(C)c3c2OC(N)=C(C#N)C3c2ccccc2)c(Cl)c(Br)c1O (stereo unspecified)	PI5P4K alpha inh -57
O=C1OC2(c3cc(Br)c(O)c(Br)c3Oc3c2cc(Br)c(O)c3Br)c2c(Cl)c(Cl)c(Cl)c(Cl)c21	RGS12 GoLoco inh 0.79µM (no result: PI4K2A inh, GCN5L2 inh, Pin1 inh, PGK inhibitor, PI5P4K alpha inh)
Cc1ccc(-c2nc(-c3ccccn3)no2)cc1	PI4K2A inh -75, PGK inhibitor inconclusive, PI5P4K alpha inh inconclusive
CCN(C(=O)C1CCC(CNS(=O)(=O)c2cccc3nsnc23)CC1)c1ccccc1 (stereo unspecified)	none (no result: RGS12 GoLoco inh, PI5P4K alpha inh)
N#Cc1c(NC(=O)/C=C/c2ccco2)sc2c1CCCC2	PI5P4K alpha inh -63
Cc1ccc(C)c(NC(=O)N2CCN(c3nnc(C)c4c(C)n(-c5ccccc5)nc34)CC2)c1	none (no result: RGS12 GoLoco inh, PGK inhibitor, PI5P4K alpha inh)
CCN(CC)S(=O)(=O)c1cccc2cc(C(=O)O)c(O)cc12	GCN5L2 inh inconclusive, PI5P4K alpha inh -67
Cc1nn(-c2ccccc2)c2c1C(c1ccncc1)C(C#N)=C(N)O2 (stereo unspecified)	none
O=C(COc1ccc(Cl)cc1Cl)Nc1ccc(C(=O)Nc2ccccc2C(=O)O)cc1	GCN5L2 inh inconclusive, PI5P4K alpha inh -57 (no result: Pin1 inh, RGS12 GoLoco inh)
Cc1cccc(C)c1NS(=O)(=O)c1ccc2c(c1)[C@H]1C=CC[C@H]1[C@@H](c1ccc(Cl)cc1)N2	none (no result: RGS12 GoLoco inh, PI5P4K alpha inh)
C#CCOCCOCCOCCNc1nc(N2CCN(C(=O)CCCCCCCCCCNC(=O)Cn3cc(CCCCCN)nn3)CC2)nc(N2CCN(C(=O)CCCCCCCCCCNC(=O)[C@@H](CCC(=O)O)n3cc(CCCCCN)nn3)CC2)n1	none (no result: RGS12 GoLoco inh)
CCC(CC)N1CCN(C(=O)c2cccc(Cl)c2)CC1	none (no result: RGS12 GoLoco inh)
O=C(O)c1ccccc1Oc1ccc(Oc2ccccc2)cc1	none (no result: RGS12 GoLoco inh)
CC(OC(=O)CCN=C1NS(=O)(=O)c2ccccc21)C(=O)Nc1ccccc1F (stereo unspecified)	none (no result: RGS12 GoLoco inh)
C#CCOCCOCCOCCNc1nc(N2CCN(C(=O)CCCCCCCCCCNC(=O)[C@H]([C@@H](C)CC)n3cc(CCCCN=C(N)N)nn3)CC2)nc(N2CCN(C(=O)CCCCCCCCCCNC(=O)[C@H]([C@@H](C)CC)n3cc(CCCCN=C(N)N)nn3)CC2)n1	none (no result: PI4K2A inh, Pin1 inh, RGS12 GoLoco inh, PGK inhibitor, PI5P4K alpha inh)
O=C(N1CCOCC1)N1CCN(c2ccccc2)CC1	none
CCOc1ccc2c(ccc(/C=C\c3cc(C)c4cccnc4c3O)[n+]2C)c1	none (no result: PI4K2A inh, GCN5L2 inh, Pin1 inh, PGK inhibitor, PI5P4K alpha inh)
NS(=O)(=O)c1ccc(N/N=C/c2ccc(O)c(O)c2O)c([N+](=O)[O-])c1	GCN5L2 inh inconclusive, Pin1 inh inconclusive, PI5P4K alpha inh -75
C=C(C)CN(CC)c1nc(N)c2c(N)nc3c(c2c1C#N)CC(=O)N3C12CC3CC(CC(C3)C1)C2	PI4K2A inh inconclusive, PI5P4K alpha inh -87.3
COC(=O)c1ccc2nc(-c3cccc(Br)c3)c(CC3CCCCC3)n2c1	none (no result: GCN5L2 inh, Pin1 inh, RGS12 GoLoco inh, PGK inhibitor)
Cc1ccsc1C1NC(=O)c2c(sc3c2CCCC3)N1 (stereo unspecified)	PI5P4K alpha inh -68
Cc1cc(O)c(C(=O)/C=C/c2ccccc2Br)c(=O)o1	GCN5L2 inh inconclusive, Pin1 inh inconclusive, PI5P4K alpha inh -70 (no result: RGS12 GoLoco inh)
C#CCOCCOCCOCCNc1nc(N2CCN(C(=O)CCCCCCCCCCNC(=O)[C@H]([C@@H](C)CC)n3cc(CCCCCN)nn3)CC2)nc(N2CCN(C(=O)CCCCCCCCCCNC(=O)[C@H]([C@@H](C)CC)n3cc(CCCCN=C(N)N)nn3)CC2)n1	none (no result: PI4K2A inh, Pin1 inh, RGS12 GoLoco inh, PGK inhibitor, PI5P4K alpha inh)
CC(=O)c1ccc2c(c1)C1C=CCC1C(c1ccc(S(=O)(=O)N3CCOCC3)cc1)N2 (stereo unspecified)	Pin1 inh inconclusive, PI5P4K alpha inh -65
O=C(O)c1ccccc1NS(=O)(=O)c1ccc(NN=Cc2ccc(F)cc2)c([N+](=O)[O-])c1	GCN5L2 inh inconclusive, PI5P4K alpha inh -58 (no result: Pin1 inh, RGS12 GoLoco inh)
O=P(O)(CCCCP(=O)(O)CCc1ccccc1)CCc1ccccc1	none (no result: PI4K2A inh, Pin1 inh, PGK inhibitor, PI5P4K alpha inh)
COc1ccc(CCNC(=O)C2CCN(C(=O)c3ccccc3)CC2)cc1	none (no result: RGS12 GoLoco inh)
N#Cc1cc(Sc2ccccn2)c([N+](=O)[O-])cc1C#N	PI5P4K alpha inh -85.8
